Source: PubChem BioAssay (several laboratories)
The list is not random: actives were taken first. Their share in the collection is about 1.2%.
NCOA3 inh: inhibits human SRC3 coactivator; Q9Y6Q9; HEK293 GAL4-SRC3 luciferase reporter, luminescence; inhibition, % at 3.6 µM; 360,000 tested, 0.17% active; AID 588352;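 active = inhibition above a per-campaign cutoff, the mean of all compounds plus 3 SD, cut at about 60% in these data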;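 note: 0% = DMSO-treated cells and 100% = gossypol-treated cells at 36 µM; higher means less SRC3-driven luciferase light from the GAL4 reporter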
Target sequence (Q9Y6Q9 whole entry, looked up, the tested form may be a part): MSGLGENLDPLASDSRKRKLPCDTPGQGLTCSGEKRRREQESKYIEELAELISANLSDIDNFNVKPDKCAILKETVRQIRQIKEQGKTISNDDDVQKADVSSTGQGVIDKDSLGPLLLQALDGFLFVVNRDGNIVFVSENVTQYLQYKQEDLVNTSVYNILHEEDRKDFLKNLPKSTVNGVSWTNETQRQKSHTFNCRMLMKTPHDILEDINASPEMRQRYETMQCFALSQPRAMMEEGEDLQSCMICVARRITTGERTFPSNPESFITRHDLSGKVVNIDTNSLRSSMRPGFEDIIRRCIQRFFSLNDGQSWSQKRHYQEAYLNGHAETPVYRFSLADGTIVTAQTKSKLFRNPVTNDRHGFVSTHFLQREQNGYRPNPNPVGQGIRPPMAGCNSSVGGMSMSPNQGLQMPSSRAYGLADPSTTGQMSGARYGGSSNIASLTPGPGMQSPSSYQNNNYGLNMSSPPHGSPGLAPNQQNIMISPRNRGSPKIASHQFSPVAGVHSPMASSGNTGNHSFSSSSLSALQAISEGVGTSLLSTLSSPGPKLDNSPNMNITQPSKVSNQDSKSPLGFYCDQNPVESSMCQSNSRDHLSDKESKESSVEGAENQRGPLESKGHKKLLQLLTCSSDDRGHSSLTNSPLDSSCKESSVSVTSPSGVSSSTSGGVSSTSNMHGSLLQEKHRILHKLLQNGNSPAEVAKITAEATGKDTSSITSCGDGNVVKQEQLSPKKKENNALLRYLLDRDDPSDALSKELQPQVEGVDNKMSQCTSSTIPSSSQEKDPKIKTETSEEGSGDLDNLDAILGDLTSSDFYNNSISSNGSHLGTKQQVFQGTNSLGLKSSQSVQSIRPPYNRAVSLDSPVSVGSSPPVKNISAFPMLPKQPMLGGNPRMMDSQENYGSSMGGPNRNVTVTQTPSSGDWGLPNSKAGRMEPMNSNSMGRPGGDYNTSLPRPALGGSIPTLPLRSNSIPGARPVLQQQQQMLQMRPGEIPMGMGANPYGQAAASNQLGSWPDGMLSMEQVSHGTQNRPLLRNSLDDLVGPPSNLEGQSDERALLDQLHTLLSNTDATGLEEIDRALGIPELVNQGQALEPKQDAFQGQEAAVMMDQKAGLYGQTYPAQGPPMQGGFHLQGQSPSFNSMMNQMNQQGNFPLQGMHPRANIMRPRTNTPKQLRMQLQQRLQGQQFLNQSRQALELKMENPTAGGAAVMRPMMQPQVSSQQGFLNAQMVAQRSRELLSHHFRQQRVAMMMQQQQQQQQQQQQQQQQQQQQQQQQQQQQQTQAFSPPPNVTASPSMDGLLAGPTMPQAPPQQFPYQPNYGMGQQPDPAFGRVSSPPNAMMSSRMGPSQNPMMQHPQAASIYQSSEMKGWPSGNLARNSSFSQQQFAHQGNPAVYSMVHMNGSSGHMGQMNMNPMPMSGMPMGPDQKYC
Gli-Sufu antag: antagonists of Gli-Sufu signaling; Sufu-KO-LIGHT fibroblasts, Gli luciferase reporter luminescence; inhibition, % at 5 µM; 340,000 tested, 0.74% active; AID 588413;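 active = inhibition above about 55%, limit read from the data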;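 note: 0% = DMSO-treated cells and 100% = wells with medium but no cells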
NCOA1 inh: inhibitors of human steroid receptor coactivator 1 (SRC1). HEK293 GAL4-SRC1 luciferase reporter, luminescence. inhibition, % at 3.6 µM. Q15788. 360,000 tested, 0.12% active;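 active = inhibition above the campaign mean plus 3 SD, with each screening campaign given its own cutoff, cut at about 60% in these data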;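 note: 0% = DMSO treated cells and 100% = gossypol at 36 µM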
NCOA2 inhibitor: inhibits human steroid receptor coactivator 2; HEK293 GAL4-SRC2 luciferase reporter, luminescence; inhibition, % at 9 µM; 370,000 tested, 0.17% active; Q15596;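 active = inhibition above the mean inhibition of all tested compounds plus 3 SD, set per campaign, cut at about 52% in these data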;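 note: 0% = DMSO treated cells and 100% = cells given Gossypol at 36 µM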
NR5A2 inv ag: suppresses constitutive activity of human LRH-1; HEK293T StAR-luciferase reporter, LRH-1 transfected, 24 h; inhibition, % at 3.6 µM; 360,000 tested, 0.13% active; AID 602396;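 active = inhibition above the mean inhibition of all tested compounds plus 3 SD, cut at about 73% in these data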;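 note: 0% = DMSO wells and 100% = reporter-only cells lacking LRH-1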
NR2F2 inh: NR2F2 (human) inhibition, primary screen; P24468; HEK293T NGFI-A luciferase reporter, luminescence; inhibition, % at 8.6 µM; 370,000 tested, 0.7% active; AID 686940;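 active = inhibition above a per-plate cutoff, mean inhibition of test wells between control levels plus 3 SD, cut at about 38% in these data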;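 note: cells cotransfected with COUP-TFII expression vector driving the NGFI-A reporter; 0% = median of COUP-TF2 test wells and 100% = reporter-only cells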
Gli antag conf: Gli-SUFU antagonism confirmation, single concentration | shares compounds with Gli-Sufu antag | Sufu-KO-LIGHT cells, Gli luciferase reporter, luminescence | inhibition, % at 5 µM | 2,500 tested, 40% active | AID 602428;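 active = mean inhibition at 5 µM reaching about 45%, limit read from the data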;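 note: plate controls were DMSO-treated cells for no effect and wells lacking cells for full effect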
Gli cytotox: counter-screen for Gli-SUFU antagonists: cytotoxicity. shares compounds with Gli-Sufu antag. Sufu-KO-LIGHT cells cytotoxicity, ATP luminescence. cytotoxicity, % at 5 µM. 2,500 tested, 32% active;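 active = mean cytotoxicity at 5 µM above about 25%, limit read from the data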;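 note: cells exposed to compound overnight for roughly 16 to 18 hours; plate controls were DMSO wells with cells for no effect and medium without cells for full effect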
Wnt3a cs: inhibits Wnt3a reporter, counter-screen for Gli-SUFU antagonists; shares compounds with Gli-Sufu antag; 2,500 tested, 20% active; Wnt-LIGHT cells, Wnt3a-driven luciferase reporter, luminescence; inhibition, % at 6.25 µM; AID 651995;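 active = mean inhibition above about 25%, limit read from the data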
Starred values were filed as active, the others as inactive; . = no result shown.

SMILES	NCOA3 inh	Gli-Sufu antag	NCOA1 inh	NCOA2 inhibitor	NR5A2 inv ag	NR2F2 inh	Gli antag conf	Gli cytotox	Wnt3a cs
O=C(Nc1cc(N2CCCCC2)ncn1)c1ccccc1	-35	72*	-37	-40	-47	-34	77*	5	-72
CCCCN(CCCC)c1nc(OC)nc(-n2nnc(C(C)=O)c2C)n1	18	52	-11	10	16	6	23	27*	-31
Cn1c(=O)c2c(nc(SCC(=O)NCc3ccc4c(c3)OCO4)n2Cc2ccc(Cl)cc2)n(C)c1=O	9	62*	13	-9	3	-5	27	-7	-25
CC1=CC(C)(C)N=C(Nc2nc(C)c3cc(C)cc(C)c3n2)N1	11	50	11	-20	-12	18	26	16	-68
C=CCN(CC#Cc1ccc(OC)cc1)CC=C	.	.	.	-17	.	-14	.	.	.
CC(C)(C)c1nnc(N/N=C/c2ccccc2)n(N)c1=O	-5	-13	-13	-15	1	19	.	.	.
CC(C)C(=O)N[C@H]1[C@H](O)CCC[C@@]12C(=O)N(Cc1ccccc1)c1ccccc12	.	.	.	5	.	-2	.	.	.
CCCCCC[N+](C)(C)CCSSCC[N+](C)(C)CCCCCC	-12	6	5	-36	9	10	.	.	.
CNc1ccccc(-c2ccc3ccccc3n2)c1=O	-58	54	-91	-34	-77	-19	-76	19	-32
Cc1ccnc(NC(=O)CCC(=O)N(CC(=O)NCc2ccc(F)cc2)Cc2ccco2)c1	12	63*	-6	-37	-3	-4	15	8	-6
Cc1ccc(Nc2nc(N3CCOCC3)nc(N3CCOCC3)n2)cc1C	-35	57*	-29	3	-6	9	50*	41*	-51
CC(Sc1nc2ccccc2c(=O)n1C)C(=O)NC1CCCCC1C (stereo not drawn)	9	59*	-7	.	-16	.	55*	21	7
COCCn1c(C)cc(C(=O)CSc2nc3ccccc3o2)c1C	-64	-84	-80	-64	-128	-39	.	.	.
Cn1c(=NC(=O)CS(=O)(=O)c2ccccc2)sc2ccccc21	-55	-37	-58	-42	-104	-5	.	.	.
O=C(C1CCCN1S(=O)(=O)c1cccc2nsnc12)N1CCN(c2ccc(F)cc2)CC1 (stereo not drawn)	15	58*	7	-4	-6	-18	20	-10	-25
COc1ccc(C)cc1NS(=O)(=O)c1ccc(-c2cnc(C3CC3)o2)cc1	21	66*	13	52	43	-10	62*	66*	15
O=C(CSc1nnnn1C1CC1)N1CCN(c2cccc(Cl)c2)CC1	-16	3	7	20	-8	27	.	.	.
CCCCOCCCNC(=O)C[C@H]1C[C@@]2(C(=O)OC)C(=C[C@H](C3CCCC3)O[C@@H]2C)N(Cc2ccccc2)C1=O	.	.	.	13	.	0	.	.	.
CCOC(=O)c1ccc(NC(=O)c2ccc[n+]([O-])c2)cc1	-4	58*	-28	-2	18	0	9	9	11
O=C(NCc1ccco1)C1CCCN(S(=O)(=O)c2ccccc2[N+](=O)[O-])C1 (stereo not drawn)	.	.	.	0	.	-23	.	.	.
Cc1ccc(Nc2nc(N/N=C\c3ccc4c(c3)OCO4)nc(N3CCOCC3)n2)cc1	-3	56*	-281	-29	-11	-18	50*	35*	-75
COc1ccccc1OCCn1c(C)c(C=O)c2ccccc21	0	10	25	15	23	37	.	.	.
O=C(N[C@@H]1C/C=C\C[C@@H](CC(=O)N(CCO)Cc2ccccc2)C(=O)NCCOC1=O)OCC1c2ccccc2-c2ccccc21	3	52	-2	.	-6	.	48*	22	-30
CCC[C@H]1[C@@H](OC(=O)NCc2cccc(Cl)c2)CC[C@@]23CCCN2C(=O)CCC[C@@H]13	.	.	.	.	.	21	.	.	.
CCCCCCCNC1=CC(=O)CC(c2ccccc2)C1 (stereo not drawn)	-6	59*	-13	-26	-34	5	52*	24	-38
SMILES	NCOA3 inh	Gli-Sufu antag	NCOA1 inh	NCOA2 inhibitor	NR5A2 inv ag	NR2F2 inh	Gli antag conf	Gli cytotox	Wnt3a cs
O=C(Nc1cccc(Cl)c1)NN(c1ccccc1)C1CCS(=O)(=O)C1 (stereo not drawn)	.	.	.	-12	.	1	.	.	.
Cc1cc(-c2ccc(C(C)C)c(S(=O)(=O)N3CCOc4ccccc43)c2)on1	5	4	-6	-7	4	9	.	.	.
N#C/C(=C\c1ccc(-c2ccc([N+](=O)[O-])cc2)o1)C(=O)Nc1nc(-c2cccs2)cs1	2	70*	-16	-9	2	-6	80*	21	44*
CC(C)CNC(=O)OCc1cn(Cc2cccc(F)c2F)nn1	.	.	.	4	.	3	.	.	.
Cc1ccccc1N1CCN(C(=O)CN2C(=O)CC(C)(C)S(=O)(=O)c3ccccc32)CC1	.	.	.	8	.	2	.	.	.
O=C(N[C@@H](Cc1cccnc1)C(=O)N1CCC[C@H]1C(=O)NCc1ccccc1)c1ccc(Cl)c(Cl)c1	.	.	.	9	.	-11	.	.	.
COc1ccc(S(=O)(=O)N2CCCC(C(=O)N3CCOCC3)C2)cc1C (stereo not drawn)	13	99*	-5	11	7	10	25	17	3
CN1C(=O)/C(=C/c2coc3ccc(O)cc3c2=O)SC1=S	-18	9	1	-1	21	-11	.	.	.
O=C(NC(C(=O)N1CCCC1C(=O)NC1CCCC1)c1ccccc1)c1cccs1 (stereo not drawn)	.	.	.	19	.	-4	.	.	.
COc1ccc(/C=C/C2=CCN(Cc3ccc(OC)cc3)CC2)cc1	16	50	-1	4	31	-11	18	11	-48
Cc1ccc2nc(/C(C#N)=C\c3ccc(N4CCCCC4)c([N+](=O)[O-])c3)[nH]c2c1	-39	50	-42	-15	-38	15	36	10	-79
Cc1cc(Oc2cccnc2)ccc1NC(=O)Cc1c[nH]c2ccccc12	.	.	.	-14	.	-3	.	.	.
CC(=NN1CCN(c2ccccn2)CC1)c1ccccc1O	.	.	.	-27	.	-25	.	.	.
Cn1c(CNC(=O)CNC(=O)c2ccccc2F)cc(=O)n(C)c1=O	-2	53	2	2	-2	-1	4	12	-23
COc1ccc(C(=O)N/C(=C/c2ccccc2F)C(=O)NCCN2CCOCC2)cc1OC	-2	71*	-13	-19	1	-4	23	10	-4
O=C(c1ccc(N2CCCC2=O)cc1)N1CCOCC1	-12	-3	6	-1	-30	13	.	.	.
